Experimental data from the supplement of paper PMC11732987, “Enantioselective OTUD7B fragment discovery through chemoproteomics screening and high-throughput optimisation” (Communications Chemistry, 2025).

Key:
Test in all cases: log2 ratio of Biotin-Ahx-Ub-VS probe labelling (fragment/DMSO); higher = less target engagement (more negative = stronger competition), active = hit call of the paper (q ≤ 0.05, log2 ratio ≤ -1)
Conditions in all cases: compound concentration: 200 uM; treatment time: 3 h
[1] = biological target: T1, USP19 (UniProt O94966)
T1 sequence (whole entry): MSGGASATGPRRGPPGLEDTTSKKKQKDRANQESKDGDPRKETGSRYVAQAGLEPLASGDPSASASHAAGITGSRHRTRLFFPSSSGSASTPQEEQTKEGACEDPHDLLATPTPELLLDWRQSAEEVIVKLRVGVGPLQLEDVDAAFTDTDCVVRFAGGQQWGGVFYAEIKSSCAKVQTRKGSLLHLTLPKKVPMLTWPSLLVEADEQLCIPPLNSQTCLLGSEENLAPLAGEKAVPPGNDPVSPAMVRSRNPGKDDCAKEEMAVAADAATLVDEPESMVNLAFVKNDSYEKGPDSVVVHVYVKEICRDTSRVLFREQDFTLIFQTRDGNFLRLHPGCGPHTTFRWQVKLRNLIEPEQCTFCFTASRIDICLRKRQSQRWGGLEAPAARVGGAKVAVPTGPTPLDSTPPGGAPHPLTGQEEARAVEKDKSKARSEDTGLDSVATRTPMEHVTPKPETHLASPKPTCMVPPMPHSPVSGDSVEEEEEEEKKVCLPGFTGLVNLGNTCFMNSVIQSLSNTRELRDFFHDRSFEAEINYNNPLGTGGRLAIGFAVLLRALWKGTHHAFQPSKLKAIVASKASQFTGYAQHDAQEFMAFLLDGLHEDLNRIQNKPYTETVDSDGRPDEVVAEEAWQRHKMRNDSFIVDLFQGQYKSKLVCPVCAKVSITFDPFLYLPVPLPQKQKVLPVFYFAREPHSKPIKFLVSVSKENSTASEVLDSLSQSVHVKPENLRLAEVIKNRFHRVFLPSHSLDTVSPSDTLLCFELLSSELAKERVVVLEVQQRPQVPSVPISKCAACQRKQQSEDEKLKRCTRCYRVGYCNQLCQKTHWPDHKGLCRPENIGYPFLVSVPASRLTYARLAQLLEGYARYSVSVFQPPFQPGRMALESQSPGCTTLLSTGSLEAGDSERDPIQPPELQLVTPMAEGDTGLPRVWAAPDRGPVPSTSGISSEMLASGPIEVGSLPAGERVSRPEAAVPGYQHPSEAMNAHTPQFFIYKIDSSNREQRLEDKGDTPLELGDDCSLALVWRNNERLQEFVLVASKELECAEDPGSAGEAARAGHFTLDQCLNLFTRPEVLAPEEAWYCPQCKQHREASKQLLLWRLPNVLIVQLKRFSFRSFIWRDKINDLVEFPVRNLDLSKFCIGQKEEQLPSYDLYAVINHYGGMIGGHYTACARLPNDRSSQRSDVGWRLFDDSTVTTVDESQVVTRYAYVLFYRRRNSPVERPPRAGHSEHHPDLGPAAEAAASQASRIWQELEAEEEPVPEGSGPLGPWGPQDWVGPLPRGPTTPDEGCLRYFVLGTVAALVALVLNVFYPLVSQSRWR
Summary of the method: (§1)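 Triplicate samples of HEK293T lysate, 495 µg each, received fragment at 200 µM or vehicle for 3 h, followed by Biotin-Ahx-Ub-VS (0.5 µM final) for 1 h. After NeutrAvidin enrichment of labelled DUBs and LysC/trypsin digestion, peptides were run by diaPASEF LC-MS/MS. The values are average log2 fragment/vehicle ratios from global-median-normalised Spectronaut label-free quantities, tested by unpaired t-test on proteins having ≥2 unique peptides.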

[2] = biological target: USP24 (UniProt Q9UPU5)
USP24, sequence (Q9UPU5 whole entry): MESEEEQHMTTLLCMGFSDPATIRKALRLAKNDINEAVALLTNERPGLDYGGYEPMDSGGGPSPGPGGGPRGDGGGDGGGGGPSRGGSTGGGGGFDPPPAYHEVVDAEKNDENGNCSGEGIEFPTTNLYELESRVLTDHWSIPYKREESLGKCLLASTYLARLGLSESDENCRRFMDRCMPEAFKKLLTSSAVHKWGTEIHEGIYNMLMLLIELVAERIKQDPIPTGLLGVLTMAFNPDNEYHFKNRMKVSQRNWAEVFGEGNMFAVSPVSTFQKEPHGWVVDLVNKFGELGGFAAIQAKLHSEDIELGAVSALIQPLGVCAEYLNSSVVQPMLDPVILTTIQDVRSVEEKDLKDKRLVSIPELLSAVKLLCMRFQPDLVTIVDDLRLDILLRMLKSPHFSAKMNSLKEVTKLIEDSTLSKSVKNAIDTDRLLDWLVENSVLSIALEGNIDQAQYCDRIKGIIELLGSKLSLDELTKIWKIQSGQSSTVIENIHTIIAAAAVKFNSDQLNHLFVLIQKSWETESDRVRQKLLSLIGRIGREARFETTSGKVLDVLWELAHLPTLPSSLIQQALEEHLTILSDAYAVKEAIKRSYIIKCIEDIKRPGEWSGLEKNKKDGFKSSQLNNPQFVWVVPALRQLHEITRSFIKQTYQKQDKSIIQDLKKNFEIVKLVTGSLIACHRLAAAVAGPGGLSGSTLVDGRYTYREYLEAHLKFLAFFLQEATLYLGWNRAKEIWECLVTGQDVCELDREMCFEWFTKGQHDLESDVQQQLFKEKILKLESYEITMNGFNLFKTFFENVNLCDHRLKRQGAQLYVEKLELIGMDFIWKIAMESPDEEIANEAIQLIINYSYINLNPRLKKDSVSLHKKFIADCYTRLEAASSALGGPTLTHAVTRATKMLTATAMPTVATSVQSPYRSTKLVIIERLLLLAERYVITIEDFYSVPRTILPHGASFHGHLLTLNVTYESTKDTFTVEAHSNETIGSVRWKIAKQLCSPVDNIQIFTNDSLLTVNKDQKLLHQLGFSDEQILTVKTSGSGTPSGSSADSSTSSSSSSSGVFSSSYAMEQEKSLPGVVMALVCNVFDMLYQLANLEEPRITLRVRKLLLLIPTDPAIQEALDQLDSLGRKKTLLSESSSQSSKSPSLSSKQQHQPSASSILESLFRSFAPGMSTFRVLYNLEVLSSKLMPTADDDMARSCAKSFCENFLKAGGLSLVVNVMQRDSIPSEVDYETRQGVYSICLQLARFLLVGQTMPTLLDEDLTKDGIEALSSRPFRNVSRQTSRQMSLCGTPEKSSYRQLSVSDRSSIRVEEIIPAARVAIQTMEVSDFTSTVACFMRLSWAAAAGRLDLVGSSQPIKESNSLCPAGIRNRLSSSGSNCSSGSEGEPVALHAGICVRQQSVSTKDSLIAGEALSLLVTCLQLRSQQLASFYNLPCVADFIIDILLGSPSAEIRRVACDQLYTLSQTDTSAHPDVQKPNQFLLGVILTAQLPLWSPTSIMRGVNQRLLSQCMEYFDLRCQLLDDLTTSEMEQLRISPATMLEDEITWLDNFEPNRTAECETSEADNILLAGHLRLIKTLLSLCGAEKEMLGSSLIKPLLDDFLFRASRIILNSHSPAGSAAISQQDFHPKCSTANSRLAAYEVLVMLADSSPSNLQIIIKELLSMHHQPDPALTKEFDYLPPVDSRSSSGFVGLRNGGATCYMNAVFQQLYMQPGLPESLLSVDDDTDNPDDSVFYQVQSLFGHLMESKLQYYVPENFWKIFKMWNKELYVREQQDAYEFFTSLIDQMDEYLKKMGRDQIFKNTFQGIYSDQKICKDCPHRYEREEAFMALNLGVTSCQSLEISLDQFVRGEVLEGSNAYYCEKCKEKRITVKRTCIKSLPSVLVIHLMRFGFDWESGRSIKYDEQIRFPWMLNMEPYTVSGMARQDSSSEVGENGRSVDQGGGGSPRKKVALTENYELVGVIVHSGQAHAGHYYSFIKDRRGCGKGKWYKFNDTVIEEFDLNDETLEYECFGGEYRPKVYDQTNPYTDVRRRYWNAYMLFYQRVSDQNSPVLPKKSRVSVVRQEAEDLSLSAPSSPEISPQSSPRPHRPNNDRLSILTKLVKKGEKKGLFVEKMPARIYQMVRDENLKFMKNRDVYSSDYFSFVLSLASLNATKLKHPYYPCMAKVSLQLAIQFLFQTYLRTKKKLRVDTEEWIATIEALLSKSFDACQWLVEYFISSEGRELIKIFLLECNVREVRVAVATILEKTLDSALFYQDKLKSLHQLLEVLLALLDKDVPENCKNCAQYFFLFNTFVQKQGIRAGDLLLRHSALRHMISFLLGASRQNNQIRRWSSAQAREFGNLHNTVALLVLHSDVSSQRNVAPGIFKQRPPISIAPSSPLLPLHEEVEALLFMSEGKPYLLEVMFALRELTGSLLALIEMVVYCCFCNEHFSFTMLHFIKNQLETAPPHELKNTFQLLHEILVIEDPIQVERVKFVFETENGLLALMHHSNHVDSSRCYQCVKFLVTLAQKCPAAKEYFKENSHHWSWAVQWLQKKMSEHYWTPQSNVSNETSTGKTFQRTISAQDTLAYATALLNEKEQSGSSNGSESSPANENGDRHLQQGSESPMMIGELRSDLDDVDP
Summary of the method: as §1

[3] = biological target: T2, USP25 (UniProt Q9UHP3)
T2 sequence (whole entry): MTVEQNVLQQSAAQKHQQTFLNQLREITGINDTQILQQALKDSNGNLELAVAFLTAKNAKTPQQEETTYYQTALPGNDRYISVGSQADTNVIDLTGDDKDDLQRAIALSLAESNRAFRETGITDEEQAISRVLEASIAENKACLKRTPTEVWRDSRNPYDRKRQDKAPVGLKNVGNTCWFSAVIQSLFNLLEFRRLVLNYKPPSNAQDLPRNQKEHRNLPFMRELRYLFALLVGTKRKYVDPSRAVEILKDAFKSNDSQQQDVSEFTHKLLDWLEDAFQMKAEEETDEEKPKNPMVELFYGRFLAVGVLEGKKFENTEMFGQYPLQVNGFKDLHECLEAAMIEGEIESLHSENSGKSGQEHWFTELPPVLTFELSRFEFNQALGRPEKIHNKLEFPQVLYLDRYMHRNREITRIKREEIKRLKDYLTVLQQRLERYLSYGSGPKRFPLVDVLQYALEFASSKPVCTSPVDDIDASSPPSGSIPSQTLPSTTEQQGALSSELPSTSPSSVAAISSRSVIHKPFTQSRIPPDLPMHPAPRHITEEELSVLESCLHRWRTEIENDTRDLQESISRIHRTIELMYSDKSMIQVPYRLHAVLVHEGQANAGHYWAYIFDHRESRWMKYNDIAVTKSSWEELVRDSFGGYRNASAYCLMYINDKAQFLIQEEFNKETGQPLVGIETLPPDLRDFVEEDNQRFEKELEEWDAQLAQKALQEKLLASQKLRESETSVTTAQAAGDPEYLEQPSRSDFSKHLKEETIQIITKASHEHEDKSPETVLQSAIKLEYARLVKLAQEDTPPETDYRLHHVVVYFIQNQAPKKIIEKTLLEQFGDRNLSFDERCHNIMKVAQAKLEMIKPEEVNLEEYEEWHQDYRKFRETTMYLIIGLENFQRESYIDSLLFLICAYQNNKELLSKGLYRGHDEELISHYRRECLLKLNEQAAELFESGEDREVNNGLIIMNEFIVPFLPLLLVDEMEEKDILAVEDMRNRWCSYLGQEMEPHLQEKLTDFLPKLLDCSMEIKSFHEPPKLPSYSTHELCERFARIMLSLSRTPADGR
Summary of the method: as §1

[4] = biological target: T3, USP28 (UniProt Q96RU2)
T3 sequence (whole entry): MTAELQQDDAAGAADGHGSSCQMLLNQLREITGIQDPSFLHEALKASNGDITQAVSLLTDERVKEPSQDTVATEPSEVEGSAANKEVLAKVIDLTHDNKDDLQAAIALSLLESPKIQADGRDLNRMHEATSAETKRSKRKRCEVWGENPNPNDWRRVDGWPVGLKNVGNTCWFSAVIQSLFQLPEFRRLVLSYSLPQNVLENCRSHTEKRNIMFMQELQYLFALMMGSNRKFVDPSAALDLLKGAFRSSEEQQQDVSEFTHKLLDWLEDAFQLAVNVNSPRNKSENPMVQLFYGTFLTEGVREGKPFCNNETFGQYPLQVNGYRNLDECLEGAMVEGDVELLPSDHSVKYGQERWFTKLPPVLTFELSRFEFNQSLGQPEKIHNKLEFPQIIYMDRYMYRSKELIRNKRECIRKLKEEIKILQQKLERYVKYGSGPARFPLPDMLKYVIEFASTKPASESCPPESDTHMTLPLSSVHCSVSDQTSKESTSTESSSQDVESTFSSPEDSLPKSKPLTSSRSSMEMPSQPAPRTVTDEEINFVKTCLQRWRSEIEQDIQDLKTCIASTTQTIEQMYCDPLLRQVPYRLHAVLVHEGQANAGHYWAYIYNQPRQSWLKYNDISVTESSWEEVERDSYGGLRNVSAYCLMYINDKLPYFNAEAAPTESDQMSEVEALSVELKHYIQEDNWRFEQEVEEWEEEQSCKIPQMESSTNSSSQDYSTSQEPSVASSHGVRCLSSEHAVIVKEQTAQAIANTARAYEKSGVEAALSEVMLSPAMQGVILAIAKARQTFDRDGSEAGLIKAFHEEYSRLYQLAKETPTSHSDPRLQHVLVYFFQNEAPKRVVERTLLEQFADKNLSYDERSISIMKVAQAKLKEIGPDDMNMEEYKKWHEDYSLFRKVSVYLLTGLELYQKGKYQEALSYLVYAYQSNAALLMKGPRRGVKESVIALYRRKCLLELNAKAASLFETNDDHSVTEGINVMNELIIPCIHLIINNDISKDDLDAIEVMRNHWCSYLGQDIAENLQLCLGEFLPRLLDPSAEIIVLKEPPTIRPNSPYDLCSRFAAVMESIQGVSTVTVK
Summary of the method: as §1

Measured: log2 ratio of Biotin-Ahx-Ub-VS probe labelling

Cc1cc(CC(C)NC(=O)CCl)n[nH]1 (centres undefined)
inactive: [1] -0.257 | [2] -0.17 | [3] -0.198 | [4] -0.332
